This is an account of results in PubChem BioAssay AID640 (Columbia University Molecular Screening Center, 2007).

Among all 96,000 compounds or so, about 200 (0.21%) were called active. The sample holds actives, similar compounds and a random draw of the others, so the mix is not that of the screen.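 The calls were made as follows: active = inhibition at 2 µM at or above a set limit, the screen mean plus 3 SD (cut at about 24% in these data); inactive = the rest.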

Tyrosine-protein phosphatase non-receptor type 22 (Homo sapiens), sequence (Q9Y2R2 whole entry, looked up, the tested form may be a part): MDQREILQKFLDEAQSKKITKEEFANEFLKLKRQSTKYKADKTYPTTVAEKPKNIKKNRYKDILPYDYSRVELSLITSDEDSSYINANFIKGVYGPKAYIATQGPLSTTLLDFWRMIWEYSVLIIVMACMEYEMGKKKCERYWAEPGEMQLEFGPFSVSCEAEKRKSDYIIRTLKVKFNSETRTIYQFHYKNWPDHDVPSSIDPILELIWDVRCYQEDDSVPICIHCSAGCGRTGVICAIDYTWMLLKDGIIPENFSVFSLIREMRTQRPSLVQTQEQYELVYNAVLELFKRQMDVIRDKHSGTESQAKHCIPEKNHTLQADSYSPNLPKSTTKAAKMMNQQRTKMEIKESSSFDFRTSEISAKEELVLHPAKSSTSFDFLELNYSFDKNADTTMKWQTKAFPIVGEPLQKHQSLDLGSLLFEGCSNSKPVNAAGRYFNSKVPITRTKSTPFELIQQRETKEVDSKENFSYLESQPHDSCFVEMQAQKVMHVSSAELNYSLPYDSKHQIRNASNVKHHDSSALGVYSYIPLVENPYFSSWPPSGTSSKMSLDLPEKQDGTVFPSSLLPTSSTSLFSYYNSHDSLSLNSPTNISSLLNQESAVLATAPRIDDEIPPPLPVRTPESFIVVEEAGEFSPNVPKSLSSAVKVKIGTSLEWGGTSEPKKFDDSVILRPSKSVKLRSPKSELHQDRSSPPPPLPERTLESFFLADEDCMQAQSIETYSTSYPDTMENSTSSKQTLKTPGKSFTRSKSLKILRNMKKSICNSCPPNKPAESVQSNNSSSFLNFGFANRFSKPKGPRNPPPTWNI

This assay concerns the target Tyrosine-protein phosphatase non-receptor type 22 (Homo sapiens) (UniProt Q9Y2R2). The assay can be described thus: blockers of human LYP enzyme activity – biochemical, DiFMUP fluorescence, 2 µM, primary screen (AID 640).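 Also: 0% = DMSO with enzyme and 100% = enzyme fully blocked by orthovanadate.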 The conditions noted are these: recombinant LYP catalytic domain, at 2 µM, hits give high values.
By inhibition is commonly meant the relative decrease from the control value, in per cent. As to `CCOC(=O)C(Sc1ncc(C#N)c(N)n1)C(C)C` (stereo unspecified), the inhibition is 4.5% (inactive).

In the case of `Cc1ccc(OCC(=O)N/N=C/c2ccncc2)cc1`, the inhibition was 10.7% (inactive).

Regarding `Cc1ccc(NC(=O)CSCC(=O)N2CCOCC2)cc1`, the inhibition is -3.1% (inactive).

`O=C(CNC(=O)OCc1ccccc1)Oc1cc2oc(=O)cc(-c3ccccc3)c2cc1Cl`: the inhibition was 7.8% (inactive).

On to `Cc1ccc(-c2cc(C(=O)NCC3CCCO3)c3ccccc3n2)o1` (stereo unspecified), for which the inhibition was 2.7% (inactive).

Consider `Cn1nc(C(F)(F)F)c2cc(NC(=O)OCC(C)(C)C)sc21`, for which the inhibition was -3.4% (inactive).

For `COC(=O)c1c(CCl)noc1C(=O)NC(C)C`, the inhibition was -0.4% (inactive).

For `CC1=NN(C(C)C)C(=O)C1`, the inhibition is 1.5% (inactive).

On to `O=C1N=C(N2CCOCC2)S/C1=C\C=C/c1ccccc1`, for which the inhibition was 0.2% (inactive).

On to `CCSc1nnc(NC(=O)c2ccc(C)cc2)s1`, for which the inhibition is -2.4% (inactive).

`CCOc1cccc(NC(=O)Cn2nc(-c3ccc4c(c3)OCCO4)ccc2=O)c1`: the inhibition was 7.6% (inactive).

Regarding `COCc1cc(C(C)=O)ccc1OC`, the inhibition was 7.3% (inactive).

On to `Cc1cc2nc(SCCN3CCOCC3)[nH]c2cc1C`, for which the inhibition is -1% (inactive).

Turning to `C=CCn1c(-c2ccc(Cl)cc2)ccc(C#N)c1=O`, the inhibition is 8.4% (inactive).

In the case of `CC(C)(C)C(=O)Nc1ccc(C(=O)N/N=C/c2ccccc2OC(=O)c2ccc(Cl)cc2Cl)cc1`, the inhibition is 13% (inactive).

Regarding `O=C(/C=C/c1ccccc1)N/C(=C/c1ccccc1)C(=O)Nc1ccccc1O`, the inhibition was 10% (inactive).

As to `Cc1cc(Cl)c(S(=O)(=O)N(C)C)cc1OCC(N)=O`, the inhibition was -3.7% (inactive).

For `COc1cc(S(=O)(=O)N(Cc2cccs2)C2CC2)ccc1-n1cnnn1`, the inhibition was -4.5% (inactive).

Regarding `Cc1ccc2c(Cl)c(C(=O)NCCCn3ccnc3)sc2c1`, the inhibition was -1.4% (inactive).

Regarding `CC(=O)c1c(C)[nH]c(C(=O)NCc2ccc(C)cc2)c1C`, the inhibition was 3.9% (inactive).

For the compound `Cc1cc(=O)oc2cc(OCC3CC(c4ccccc4Cl)=NO3)ccc12` (stereo unspecified), the inhibition was 0.4% (inactive).

Regarding `CC(C)(C)c1ccc(C(=O)NCC(=O)OCN2C(=O)c3ccccc3C2=O)cc1`, the inhibition was -8.4% (inactive).

Regarding `Cn1cc([N+](=O)[O-])c(C(=O)Nc2ccc3c(c2)OCCO3)n1`, the inhibition is 3.8% (inactive).

`Cc1nnc(NC(=O)Nc2ccc(Cl)c(Cl)c2)s1`: the inhibition is 24.4% (active).

Turning to `COc1ccc(/C=N/Nc2nc3ccccc3c(=O)[nH]2)cc1`, the inhibition is 2.7% (inactive).

Consider `Cn1c(=O)c2c(SCC(=O)N3CCOCC3)nc(C3CC3)nc2n(C)c1=O`, for which the inhibition is 4% (inactive).

On to `CC(C)(C)NC(=O)CSC(=Nc1ccccc1F)NC#N`, for which the inhibition is 11.7% (inactive).

Consider `CC(=O)NC1(c2cccc(F)c2)CCN(CC(=O)NC(C)C)CC1`, for which the inhibition is -6.7% (inactive).

As for `Cn1c(=O)c2c(nc(N3CCOCC3)n2CCNC2=NCCC2)n(C)c1=O`, the inhibition was -6.1% (inactive).

`CCOC(=O)c1nc(C)n(-c2ccc(Cl)cc2Cl)n1`: the inhibition was -1.3% (inactive).

Turning to `COn1c(=O)c(=O)n(OC)c2ccccc21`, the inhibition is 3.4% (inactive).

For `COc1ccc(C(C#N)Nc2ccccc2C)cc1` (stereo unspecified), the inhibition was 7.5% (inactive).

Consider `CN1CCCN(S(=O)(=O)c2ccc3c(c2)OCCO3)CC1`, for which the inhibition is 14.9% (inactive).

In the case of `CSc1cc(C)n(-c2ccccc2C)c(=S)c1C(C)=O`, the inhibition was -1.3% (inactive).

`CCOC(=O)c1c(NC(C)=O)sc2c(O)c(Br)ccc12`: the inhibition was 7.9% (inactive).

With `Fc1ccccc1COc1ccccc1CNCc1ccncc1`, the inhibition is 4.4% (inactive).

As to `CSc1ccc(/C=N\NC(=O)COc2ccc(Cl)cc2Br)cc1`, the inhibition was 26.5% (active).

On to `CC(C)C(NC(=O)c1ccc(Cl)cc1)C(=O)O` (stereo unspecified), for which the inhibition was 0.8% (inactive).

Turning to `Cc1cc(-n2nc(C)cc2C)n2nc(C)c(-c3ccccc3)c2n1`, the inhibition is -2.6% (inactive).

Consider `O=C(Nc1ccon1)c1sc2ccccc2c1Cl`, for which the inhibition is -12.9% (inactive).

`Cc1ccc(-c2nc3ccccc3[nH]2)cc1NC(=O)c1sc2ccccc2c1Cl`: the inhibition was 24.6% (active).

For `Cc1ccc(CN2CCN(/N=C/c3ccco3)CC2)c(C)c1`, the inhibition is 6.2% (inactive).

Turning to `Cc1cc2cc3c(N)[nH]nc3nc2cc1C`, the inhibition was -13.7% (inactive).

`COc1ccc2oc(=O)c(C(=O)NCc3ccccn3)cc2c1`: the inhibition was -1.3% (inactive).

For `CC(C)(C)c1cc(=O)n2c(nc3ccccc32)[nH]1`, the inhibition was 16.2% (inactive).

Regarding `O=S(=O)(N/N=C\c1cccn1-c1ccccc1)c1ccc2ccccc2c1`, the inhibition was -4.4% (inactive).

Consider `CCCCNCc1ccc(SC)cc1`, for which the inhibition was -8.8% (inactive).

On to `CC(C)(C)NC(=O)CN(Cc1cccs1)C(=O)CNS(=O)(=O)c1ccccc1`, for which the inhibition was -1.7% (inactive).

For `COc1ccc(CNCCCO)cc1OC`, the inhibition was 2.8% (inactive).

As to `c1ccc(-c2noc(-c3cccs3)n2)nc1`, the inhibition was 7.6% (inactive).

For the compound `Cc1nn(C(C)CC(=O)O)c(C)c1C` (stereo unspecified), the inhibition was 7.9% (inactive).

Turning to `COc1ccc([N+](=O)[O-])cc1C1NN=C(c2cccc3ccccc23)S1` (stereo unspecified), the inhibition is 10.1% (inactive).

Turning to `CC(C)n1c(-c2cccs2)nc2ccccc21`, the inhibition is -3.5% (inactive).

Consider `O=C(CN(c1ccccc1)S(=O)(=O)c1ccc(Cl)cc1)Nc1ccccc1C(=O)N1CCCC1`, for which the inhibition is 3% (inactive).

As to `COCC(=O)Nc1ccc(Br)cc1`, the inhibition was -3.3% (inactive).

Consider `C=CCOc1c2ccc(C(=O)N(CC)c3ccc(OC)cc3)cc2nn1C`, for which the inhibition was 1.1% (inactive).

`COc1ccc(NC(=O)CSc2nc(N)c(-c3ccccc3)c(=O)[nH]2)cc1`: the inhibition is -3.5% (inactive).

`O=Cc1c(N2CCN(c3cccc(Cl)c3)CC2)nc2ccccn2c1=O`: the inhibition was -12.5% (inactive).

Regarding `Nc1c(-c2cccc(Cl)c2)cnn1-c1cccc([N+](=O)[O-])c1`, the inhibition was -9.9% (inactive).

On to `O=C1CSC(c2ccc(Cl)cc2)N1` (stereo unspecified), for which the inhibition is -5.4% (inactive).

Regarding `CCCCCCc1cc2cc(-c3nnc(-c4ccccc4)o3)c(=O)oc2cc1O`, the inhibition is 16% (inactive).

As to `COc1ccc(S(=O)(=O)NCc2ccc(C(=O)N(C)Cc3ccco3)cc2)cc1`, the inhibition is -6% (inactive).

Consider `CON(C)S(=O)(=O)c1ccc2c(c1)NC(=O)C1CCCN21` (stereo unspecified), for which the inhibition is 6.3% (inactive).

Turning to `O=C(CSc1nnc(-c2cccs2)n1Cc1ccccc1)N1CCc2ccccc2C1`, the inhibition was -1.7% (inactive).

Consider `CCOC(=O)c1nc(Nc2ccc(C(=O)OC)cc2)c2ccccc2n1`, for which the inhibition is 1.7% (inactive).

As to `O=C(Oc1ccccc1)Oc1ccc2c(c1)oc(=O)c1ccccc12`, the inhibition was -1.7% (inactive).

As to `O=[N+]([O-])c1ccc(N2CCN(S(=O)(=O)c3ccc4ccccc4c3)CC2)cc1NCc1ccco1`, the inhibition was 4.1% (inactive).

Consider `CCN1CCN(C(=O)/C=C\C(=O)O)CC1`, for which the inhibition was -7% (inactive).

`Cc1cccc(NC(=O)N(Cc2cc3cc(C)cc(C)c3[nH]c2=O)CC2COCCO2)c1` (stereo unspecified): the inhibition was 2.6% (inactive).

Take `COc1ccc(-n2cnc3cc(NCc4ccco4)ccc32)cc1`: the inhibition is 6.5% (inactive).

As to `COc1ccc(Oc2c(Cl)cnn(-c3ccccc3)c2=O)cc1`, the inhibition was -10.1% (inactive).

Take `COc1ccc(Nc2cc(=O)oc3ccccc23)cc1`: the inhibition was 5% (inactive).

Regarding `O=C(Cn1c(-c2ccc(Cl)cc2)noc1=O)N1CCN(c2ccccc2F)CC1`, the inhibition was 27.2% (active).

With `CN(C)c1nc(N)nc(CSc2ccccn2)n1`, the inhibition is -6.7% (inactive).

As for `CNc1nc(SC)nc(N(C#N)CC(=O)OC)n1`, the inhibition was -3.4% (inactive).

On to `Cc1nc2ccccc2n1C(=O)N1CCOCC1`, for which the inhibition was 1.2% (inactive).

Take `CC(=O)Oc1ccc(C(C)=O)c2c1OCCO2`: the inhibition is -11.9% (inactive).

As to `O=C(CSc1ccccc1)Nc1ccc(NC(=O)c2ccco2)cc1`, the inhibition was 8.9% (inactive).

In the case of `CC(C)OC(=O)CN1C(=O)C(=O)c2ccccc21`, the inhibition is -2.8% (inactive).

Consider `Cc1ccc(N2CCN(/N=C/c3cccs3)CC2)cc1`, for which the inhibition was 9.9% (inactive).

Take `COc1ccc(Cc2nnc(SCC(=O)c3cccc([N+](=O)[O-])c3)n2C)cc1`: the inhibition was 15.2% (inactive).
